We go through eight compounds from PubChem BioAssay (NCATS).

Inconclusive results are not listed. Activity calls are given as the source filed them. Unless noted, calls follow the shape of the dose curve; as a rule, active = well fitted curve in the direction sought with a large enough effect; inconclusive = small, poorly fitted or top-dose-only effect, or another doubt; inactive = no such curve, though single readings can be large; an effect the other way counts as inactive or inconclusive.

Experiment [1] has as its target Thyrotropin receptor (Homo sapiens) (UniProt P16473). The experiment is described as follows: qHTS Assay for Antagonists of the Thyroid Stimulating Hormone Receptor (AID 488980). Also: series mostly up to about 58 µM; 0% is about no effect. The method, boiled down: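 Inhibition of cAMP raised by EC80 TSH (4 nM final) was read by HTRF, with lysate cAMP competing against cAMP-d2 for cryptate antibody after 30 min at room temperature. The cells were transfected HEK293 held in phosphodiesterase inhibitor RO 20-1724 at 70 uM.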

Experiment [2] deals with D(1A) dopamine receptor (Homo sapiens) (UniProt P21728). The experiment in a line: HTS Assay for Allosteric Agonists of the Human D1 Dopamine Receptor: Primary Screen for Agonists (AID 488981). Also: 0% is about no effect. The method, boiled down:
(§1)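 Tetracycline-induced HEK293 Trex D1 cells with forced coupling to calcium, loaded with no-wash calcium dye; kinetic fluorescence read 180 s after compound addition for agonism, then a further 180 s after an EC20 dopamine challenge for potentiation.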

The target is the same in experiment [3]. The experiment is described as follows: HTS Assay for Allosteric Agonists of the Human D1 Dopamine Receptor: Primary Screen for Antagonists (AID 488983).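 Also: calcium flux response to an EC80 dopamine challenge measured with no-wash dye; % is scaled to controls: 0 for no effect and ±100 for the full control effect; nearly all actives have a fitted effect of over 65% in size.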 The method, boiled down: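 Tetracycline-induced HEK293 T-REx cells expressing force-coupled D1 were plated overnight at 30 C, dye-loaded for calcium, and read kinetically. Compounds were pinned in, then an EC80 dopamine challenge followed after 180 s to reveal antagonism.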

A short description of experiment [4]: Validation screen for small molecules that induce genotoxicity in human embryonic kidney (HEK293T) cells expressing luciferase-tagged ELG1 (AID 493106). Also: 0% is about no effect. The method, boiled down: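 HEK293T cells expressing luciferase-tagged ELG1 were exposed to compound or DMSO vehicle for 16 hr at 37 °C, 5% CO2. Genotoxic stress raises ELG1 levels, so increased luciferase signal after ONE-Glo addition and 30 min at room temperature marks hits.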

The target of experiment [5] is ATPase family AAA domain-containing protein 5 (Homo sapiens) (UniProt Q96QE3). The experiment in a line: Validation screen for small molecules that inhibit ELG1-dependent DNA repair in human embryonic kidney (HEK293T) cells expressing luciferase-tagged ELG1 (AID 493107).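 Also: cells co-treated with the DNA-damaging agent 5-fluorouridine alongside compound; series mostly up to about 46 µM; % is scaled to controls: 0 for no effect and ±100 for the full control effect; inhibitors lower the ELG1-luciferase luminescence signal; nearly all actives have a fitted effect of over 70% in size.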 The method, boiled down:
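HEK293T cells expressing luciferase-tagged ELG1 were co-treated with 5-fluorouridine and compound or DMSO for 16 hr at 37 °C, 5% CO2. Luciferase activity was then read with ONE-Glo after 30 min at room temperature; suppressed signal indicates blocked ELG1 function.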

Experiment [6] deals with Thyrotropin-releasing hormone receptor (Homo sapiens) (UniProt P34981). The experiment in a line: qHTS for Small Molecule Agonists and Allosteric Enhancers of Human TRH Receptor: Validation Screen for Agonists (AID 493127;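 active = calcium activation more than 3 SD above the typical response in the agonist read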;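 also: intracellular calcium rise by fluo-8 fluorescence before TRH EC20 addition; 0% is about no effect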). As to conditions: TRH receptor agonist cell assay; at 2 µM; stronger effect = higher value. The method, boiled down:
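TRHR-expressing cells were plated overnight in serum-containing medium, then loaded with fluo-8 calcium dye at room temperature for 30 min–1.5 h. After a 10 s baseline, compound was pin-transferred and calcium fluorescence (ex 480/em 530) read kinetically for agonist response.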
Background: qHTS replaces the single test concentration by a dilution series.

Experiment [7] is described as follows: Nrf2 qHTS screen for inhibitors: Validation (AID 493153; active = well fitted inhibition curve with a large enough effect in the main read-out, with a control signal flat, not every such curve was filed as active). As to conditions: Potency: luciferase luminescence; viability change: measured here: cytotoxicity max response. The method, boiled down: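 A549 cells carrying an ARE-driven firefly luciferase reporter, in 5% FBS OPTI-MEM, were treated with compounds in concentration-response for 18-24 h at 37°C. Viability was read by CellTiter-Fluor fluorescence, then Nrf2 activity by luciferase luminescence.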

Experiment [8] can be described thus: qHTS for Inhibitors of Cell Surface uPA Generation: Validation Assay (AID 493164).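 Also: RAW 264.7 macrophage cells exposed to compound for 18 h; 0% is about no effect.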 The method, boiled down:
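RAW 264.7, 4000 cells/well, o/n plating; cpd 7-pt 1:5 dilution 2.45 nM–38.3 uM final; 18 h, 37 C/5% CO2; ATP-Lite, 5 s luminescence exposure.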

Experiment [9] concerns the target Galactokinase (Homo sapiens) (UniProt P51570). The experiment is described as follows: qHTS Validation Assay for Inhibitors of Human Galactokinase (GALK) (AID 493189). Also: potency is read from the fitted curve at half-maximal effect. The method, boiled down:
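Inhibition was measured as remaining ATP, detected by luciferase luminescence after a 1 h room-temperature reaction. Final conditions: 5 nM GALK, 100 uM galactose, 35 uM ATP, pH 8.0 HEPES buffer.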

Experiment [10] in a line: Validation screen for small molecules that induce DNA re-replication in SW480 colon adenocarcinoma cells (AID 504364). Also: 0% is about no effect. The method, boiled down:
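SW480 cells seeded at 250 per well were exposed to compound or DMSO for 48 hr at 37 C, 5% CO2, then stained with Hoechst for 40 min. DNA content per nucleus was imaged (405 nm ex, 500-530 nm em).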

Experiment [11] has as its target Peptidyl-prolyl cis-trans isomerase NIMA-interacting 1 (Homo sapiens) (UniProt Q13526). The experiment is described as follows: qHTS Validation Assay to Find Inhibitors of Pin1 (AID 504536; active = well fitted inhibition curve with a large enough effect in the polarisation, with a control signal flat, not every such curve was filed as active; the % refers to the polarisation; also: potency is read from the fitted curve at half-maximal effect). The method, boiled down: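 Fluorescence polarization competition: compounds (titration) displace HiFluor-488-labeled Pin1-1b peptide from Pin1 (0.3 uM final) in pH 7.5 HEPES buffer with DTT, 10 min at room temperature; %Activity normalized to no-enzyme wells, curves fitted.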

The target of experiment [12] is Phosphoglycerate kinase, glycosomal (Trypanosoma brucei brucei) (UniProt P07378). The experiment in a line: qHTS Validation Assay to Find Inhibitors of Phosphoglycerate Kinase (AID 504547).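 Also: control wells lack PGK and mark full inhibition.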 The method, boiled down:
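PGK activity was coupled to GAPDH (100nM final), which generates the unstable substrate 1,3-bisphosphoglycerate in-well. Reactions ran 60 minutes at room temperature in 100mM TEA pH 7.6, 5mM MgCl2, 0.01% Tween-20, then Kinase-Glo Plus luminescence was read.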

Experiment [13] has as its target phosphoglycerate mutase (Leishmania major) (UniProt Q4Q090). The experiment is described as follows: qHTS Validation Assay to Find Inhibitors of Phosphoglycerate Mutase (AID 504548). Also: series mostly up to about 58 µM; % is scaled to controls: 0 for no effect and ±100 for the full control effect. The following applies: Potency: inhibition qHTS. The method, boiled down:
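Lm PGAM 1.25nM final; 100 mM TEA pH 7.6, 5 mM MgCl2, 0.01% Tween-20; 45 min RT; Kinase-GloPlus, 10 min; end-point luminescence. Enzyme-free wells as negative controls.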

The target in experiment [14] is Ubiquitin carboxyl-terminal hydrolase 1 (Homo sapiens) (UniProt O94782). The experiment in a line: Inhibitors of USP1/UAF1: Pilot qHTS (AID 504865). Also: nearly all actives have a fitted effect of over 35% in size. Also: potency is read from the fitted curve at half-maximal effect. The method, boiled down: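 Deubiquitinase activity followed as kinetic rhodamine fluorescence release from 150 nM Ub-Rho. 1 nM USP1/UAF1 with compound, after 15 min room-temperature preincubation, in HEPES pH 7.8 buffer containing TCEP, EDTA, BSA and Tween-20.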

Experiment [15] in a line: qHTS for Inhibitors of ATXN expression: Validation of Cytotoxic Assay (AID 588349). Also: % is scaled to controls: 0 for no effect and ±100 for the full control effect. The method, boiled down:
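HEK293 cells were dosed with titrated compounds for 72 hr at 37 degrees C. Viability was read by CellTiter Glo luminescence, with intracellular ATP as the marker of cell survival.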

Experiment [16] is described as follows: qHTS for Inhibitors of ATXN expression: Validation (AID 588378). Also: series mostly up to about 57 µM; % is scaled to controls: 0 for no effect and ±100 for the full control effect; nearly all actives have a fitted effect of over 75% in size. The method, boiled down: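 Luciferase luminescence (Bright-Glo) from an ATXN2-FFLuc HEK293 line after 24 h compound exposure at 37 °C, preceded by a CellTiter-Fluor fluorescence viability read. Serial dilutions of a reference ATXN2 inhibitor and a luciferase inhibitor served as controls.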
In experiment [17] the target is Transient receptor potential cation channel subfamily V member 1 (Homo sapiens) (UniProt Q8NER1). The experiment in a line: HTS Assay for Compounds that Act as Enhancers of the Vanilloid Receptor 1 (AID 488979). Also: 0% is about no effect. The method, boiled down: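 TRPV1 cells loaded with Fluo-8 calcium dye; compound added and Ca2+ signal (ex 480/em 520 nm) followed 3 min, then capsaicin at EC20 added and read 2 more min to detect enhancement.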

Experiment [18] addresses D(1A) dopamine receptor (Homo sapiens) (UniProt P21728). The experiment in a line: HTS Assay for Allosteric Agonists of the Human D1 Dopamine Receptor: Primary Screen for Potentiators (AID 488982). Also: 0% is about no effect. The method, boiled down: as §1

Sequence of D(1A) dopamine receptor (Homo sapiens) (P21728 whole entry, looked up): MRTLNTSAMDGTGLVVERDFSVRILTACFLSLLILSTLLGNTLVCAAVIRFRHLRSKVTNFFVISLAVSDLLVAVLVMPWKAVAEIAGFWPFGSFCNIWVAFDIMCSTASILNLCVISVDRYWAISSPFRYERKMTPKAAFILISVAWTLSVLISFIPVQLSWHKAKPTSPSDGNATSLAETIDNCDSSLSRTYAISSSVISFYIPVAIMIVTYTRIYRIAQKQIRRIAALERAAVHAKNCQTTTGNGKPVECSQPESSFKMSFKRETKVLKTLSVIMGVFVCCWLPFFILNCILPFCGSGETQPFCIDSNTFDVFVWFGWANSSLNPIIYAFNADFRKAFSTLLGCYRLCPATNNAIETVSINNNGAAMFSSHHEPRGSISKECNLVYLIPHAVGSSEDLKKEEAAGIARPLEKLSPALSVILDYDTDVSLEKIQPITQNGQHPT
Sequence of Thyrotropin receptor (Homo sapiens) (P16473 whole entry, looked up): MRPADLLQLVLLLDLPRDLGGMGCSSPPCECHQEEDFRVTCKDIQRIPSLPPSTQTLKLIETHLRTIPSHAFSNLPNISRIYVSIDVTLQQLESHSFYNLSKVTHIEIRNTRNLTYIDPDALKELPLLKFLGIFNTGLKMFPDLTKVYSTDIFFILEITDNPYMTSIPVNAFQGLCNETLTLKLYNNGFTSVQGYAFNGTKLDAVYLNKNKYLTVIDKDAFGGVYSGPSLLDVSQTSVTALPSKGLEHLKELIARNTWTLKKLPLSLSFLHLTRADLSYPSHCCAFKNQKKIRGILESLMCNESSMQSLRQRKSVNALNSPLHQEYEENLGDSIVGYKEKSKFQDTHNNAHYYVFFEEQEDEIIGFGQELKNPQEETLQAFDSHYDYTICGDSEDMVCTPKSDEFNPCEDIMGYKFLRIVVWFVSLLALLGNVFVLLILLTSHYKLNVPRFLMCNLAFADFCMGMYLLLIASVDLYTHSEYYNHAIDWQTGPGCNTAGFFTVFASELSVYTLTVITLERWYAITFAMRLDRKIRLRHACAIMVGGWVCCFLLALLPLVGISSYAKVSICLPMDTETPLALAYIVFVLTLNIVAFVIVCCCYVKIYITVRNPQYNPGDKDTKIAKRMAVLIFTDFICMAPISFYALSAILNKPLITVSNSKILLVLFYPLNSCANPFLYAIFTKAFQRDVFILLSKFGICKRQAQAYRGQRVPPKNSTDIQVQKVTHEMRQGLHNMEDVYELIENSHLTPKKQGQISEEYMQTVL
Sequence of Phosphoglycerate kinase, glycosomal (Trypanosoma brucei brucei) (P07378 whole entry, looked up): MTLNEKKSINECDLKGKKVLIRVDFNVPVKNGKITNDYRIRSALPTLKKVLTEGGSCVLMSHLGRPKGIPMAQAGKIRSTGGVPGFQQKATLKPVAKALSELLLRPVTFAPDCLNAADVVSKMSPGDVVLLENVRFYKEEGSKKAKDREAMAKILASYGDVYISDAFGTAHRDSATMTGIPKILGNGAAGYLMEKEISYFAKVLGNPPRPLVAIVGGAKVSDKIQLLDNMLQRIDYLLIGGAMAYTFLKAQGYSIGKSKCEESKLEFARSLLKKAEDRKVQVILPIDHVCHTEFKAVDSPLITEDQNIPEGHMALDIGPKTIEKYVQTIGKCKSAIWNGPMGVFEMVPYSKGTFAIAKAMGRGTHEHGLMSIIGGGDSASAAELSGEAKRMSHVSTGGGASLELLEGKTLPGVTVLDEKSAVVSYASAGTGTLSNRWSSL
Sequence of Peptidyl-prolyl cis-trans isomerase NIMA-interacting 1 (Homo sapiens) (Q13526 whole entry, looked up): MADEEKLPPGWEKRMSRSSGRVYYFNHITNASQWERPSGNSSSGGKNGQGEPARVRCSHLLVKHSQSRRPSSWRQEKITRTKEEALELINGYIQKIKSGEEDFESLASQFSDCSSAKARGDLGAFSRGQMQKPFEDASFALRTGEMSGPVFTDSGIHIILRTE
Sequence of Galactokinase (Homo sapiens) (P51570 whole entry, looked up): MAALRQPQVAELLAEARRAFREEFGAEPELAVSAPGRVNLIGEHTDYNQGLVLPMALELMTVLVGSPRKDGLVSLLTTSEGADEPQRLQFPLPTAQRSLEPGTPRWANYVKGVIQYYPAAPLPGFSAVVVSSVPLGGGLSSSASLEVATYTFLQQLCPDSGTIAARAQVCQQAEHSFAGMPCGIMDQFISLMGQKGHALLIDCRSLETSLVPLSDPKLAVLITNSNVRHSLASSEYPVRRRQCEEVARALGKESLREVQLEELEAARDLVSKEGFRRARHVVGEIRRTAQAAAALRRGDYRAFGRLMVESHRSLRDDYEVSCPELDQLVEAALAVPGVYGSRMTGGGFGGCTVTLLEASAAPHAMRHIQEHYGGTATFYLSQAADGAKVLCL
Sequence of Thyrotropin-releasing hormone receptor (Homo sapiens) (P34981 whole entry, looked up): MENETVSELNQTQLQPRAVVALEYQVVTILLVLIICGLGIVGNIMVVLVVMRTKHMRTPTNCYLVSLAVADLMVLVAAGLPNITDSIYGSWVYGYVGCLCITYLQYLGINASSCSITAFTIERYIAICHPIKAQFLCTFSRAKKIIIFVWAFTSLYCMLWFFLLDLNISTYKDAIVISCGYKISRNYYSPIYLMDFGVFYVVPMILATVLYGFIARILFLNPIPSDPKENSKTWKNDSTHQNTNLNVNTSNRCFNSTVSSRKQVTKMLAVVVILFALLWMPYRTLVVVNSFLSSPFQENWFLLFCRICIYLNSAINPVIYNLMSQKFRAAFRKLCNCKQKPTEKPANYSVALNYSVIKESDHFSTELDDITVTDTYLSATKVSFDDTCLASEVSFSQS
Sequence of phosphoglycerate mutase (Leishmania major) (Q4Q090 1-553): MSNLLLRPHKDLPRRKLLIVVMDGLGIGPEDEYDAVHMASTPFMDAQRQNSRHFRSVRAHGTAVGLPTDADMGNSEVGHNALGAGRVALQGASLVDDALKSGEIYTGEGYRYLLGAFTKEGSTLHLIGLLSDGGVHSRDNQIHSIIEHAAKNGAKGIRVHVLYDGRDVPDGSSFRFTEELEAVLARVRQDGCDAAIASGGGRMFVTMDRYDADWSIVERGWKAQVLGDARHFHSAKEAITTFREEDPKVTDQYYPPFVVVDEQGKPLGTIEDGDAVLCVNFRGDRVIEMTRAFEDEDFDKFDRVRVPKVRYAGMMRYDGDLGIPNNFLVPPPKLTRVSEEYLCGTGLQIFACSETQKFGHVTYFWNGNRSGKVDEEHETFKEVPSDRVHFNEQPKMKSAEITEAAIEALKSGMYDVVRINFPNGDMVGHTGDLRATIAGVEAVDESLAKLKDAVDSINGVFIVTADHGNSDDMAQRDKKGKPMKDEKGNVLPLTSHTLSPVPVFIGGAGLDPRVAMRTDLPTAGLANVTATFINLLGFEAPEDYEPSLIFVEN
Sequence of Ubiquitin carboxyl-terminal hydrolase 1 (Homo sapiens) (O94782 whole entry, looked up): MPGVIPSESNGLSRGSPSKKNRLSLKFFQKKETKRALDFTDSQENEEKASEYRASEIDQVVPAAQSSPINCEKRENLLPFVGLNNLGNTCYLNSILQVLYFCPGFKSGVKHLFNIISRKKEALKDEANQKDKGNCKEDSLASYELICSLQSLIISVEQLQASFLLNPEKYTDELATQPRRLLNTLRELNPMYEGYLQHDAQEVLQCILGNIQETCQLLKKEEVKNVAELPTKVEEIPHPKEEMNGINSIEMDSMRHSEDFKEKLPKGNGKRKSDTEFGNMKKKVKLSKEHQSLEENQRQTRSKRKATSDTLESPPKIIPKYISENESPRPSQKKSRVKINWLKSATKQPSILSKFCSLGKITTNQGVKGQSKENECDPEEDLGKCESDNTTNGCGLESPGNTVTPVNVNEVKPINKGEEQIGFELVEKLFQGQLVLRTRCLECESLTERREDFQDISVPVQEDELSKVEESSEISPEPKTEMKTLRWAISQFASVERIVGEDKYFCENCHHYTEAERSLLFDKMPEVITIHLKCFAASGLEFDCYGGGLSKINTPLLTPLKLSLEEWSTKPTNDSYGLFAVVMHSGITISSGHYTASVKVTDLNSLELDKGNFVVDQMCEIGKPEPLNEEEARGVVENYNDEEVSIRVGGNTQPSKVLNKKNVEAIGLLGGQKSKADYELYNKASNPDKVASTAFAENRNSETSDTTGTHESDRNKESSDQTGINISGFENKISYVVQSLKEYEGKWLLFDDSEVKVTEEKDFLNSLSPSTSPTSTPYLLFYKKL
Sequence of Transient receptor potential cation channel subfamily V member 1 (Homo sapiens) (Q8NER1 whole entry, looked up): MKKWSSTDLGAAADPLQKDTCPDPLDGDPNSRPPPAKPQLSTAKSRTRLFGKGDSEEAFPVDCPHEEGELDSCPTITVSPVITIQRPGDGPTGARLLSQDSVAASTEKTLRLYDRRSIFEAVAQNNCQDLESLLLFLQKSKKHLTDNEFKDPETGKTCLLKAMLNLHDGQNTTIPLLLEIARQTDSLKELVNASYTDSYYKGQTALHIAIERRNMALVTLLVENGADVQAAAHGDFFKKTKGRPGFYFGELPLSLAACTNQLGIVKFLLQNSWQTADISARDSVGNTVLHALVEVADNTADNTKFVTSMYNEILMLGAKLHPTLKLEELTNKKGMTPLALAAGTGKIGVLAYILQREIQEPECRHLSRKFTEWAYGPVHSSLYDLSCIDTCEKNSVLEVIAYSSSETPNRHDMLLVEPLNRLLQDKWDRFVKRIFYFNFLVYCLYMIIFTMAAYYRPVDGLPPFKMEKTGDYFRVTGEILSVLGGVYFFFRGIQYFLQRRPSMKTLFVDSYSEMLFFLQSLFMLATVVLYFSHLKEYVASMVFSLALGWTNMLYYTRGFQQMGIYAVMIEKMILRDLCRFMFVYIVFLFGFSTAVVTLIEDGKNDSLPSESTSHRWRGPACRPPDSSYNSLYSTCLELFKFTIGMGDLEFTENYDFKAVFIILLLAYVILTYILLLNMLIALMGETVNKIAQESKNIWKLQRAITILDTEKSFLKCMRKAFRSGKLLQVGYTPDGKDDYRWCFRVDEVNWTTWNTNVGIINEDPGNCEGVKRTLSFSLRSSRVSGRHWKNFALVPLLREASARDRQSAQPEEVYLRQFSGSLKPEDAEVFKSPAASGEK

With `N#CC(C#N)=C(N)/C(C#N)=C/c1ccc(O)cc1`, the call in experiment [1] and in experiment [8] was inactive. Also, the Potency result in [2], in experiment [3], in experiment [4], in experiment [5], in [7] and in experiment [9] was “inactive” each time. The Potency result in experiment [10], in experiment [11], in experiment [12], in experiment [13], in [14] and in experiment [15] was “inactive” throughout. Moreover, the Potency result in experiment [16] was “inactive”. For the same compound, the activation in [6] was 0.25% (inactive). In addition, the viability change in [7] turned out to be 1.78%.
On to `O=C(O)C1=CC(=C(c2ccc(O)c(C(=O)O)c2)c2ccc(O)c(C(=O)O)c2)C=CC1=O`, for which the result in [17], in [1] and in experiment [8] was inactive. The Potency result in experiment [2], in [3], in experiment [7], in [10], in experiment [15] and in experiment [16] was “inactive” each time. Also, the activation in experiment [6] was 1% (inactive). Further, the viability change in experiment [7] was -5.86%. The Potency is 14.1 µM (active) in experiment [9], 675 nM (active) in [11] and 8.91 µM (active) in experiment [14].
As for `C=CCN1CCc2c(cc(O)c(O)c2Cl)C(c2ccccc2)C1` (configuration not stated), the outcome in [17], in experiment [1] and in experiment [8] was inactive. Besides, the Potency result in experiment [18], in experiment [4], in [5], in experiment [7], in [9] and in experiment [11] was “inactive” throughout. In addition, the Potency entry in [12], in experiment [13] and in [14] was “inactive” in each case. Besides, in experiment [6], the activation was -5.75% (inactive). Besides, the viability change in experiment [7] is -2.43%.
With `OC1(c2ccc(Cl)cc2)CCN(Cc2c[nH]c3ccccc23)CC1`, the result in experiment [1] and in [8] was inactive. For the same compound, the Potency result in experiment [4], in experiment [5], in experiment [7], in [9], in experiment [10] and in experiment [11] was “inactive” throughout. For the same compound, the Potency result in experiment [12], in experiment [13], in [14] and in experiment [15] was “inactive” each time. In addition, the activation in experiment [6] is 7.75% (inactive). Further, the viability change in experiment [7] was -2.32%.
With `O=C(c1ccc2c(c1)OCCO2)N1CCCCC1`, the compound was called inactive in experiment [1] and in experiment [8]. The Potency result in experiment [2], in experiment [18], in [3], in experiment [4], in experiment [9] and in [10] was “inactive” each time. The Potency entry in experiment [11], in experiment [13], in [14], in experiment [15] and in experiment [16] was “inactive” throughout. In experiment [6], the activation is -0.312% (inactive).
For `Nc1nc2ccc(Cl)cc2c2nc(-c3ccco3)nn12`, the result in experiment [17], in experiment [1] and in experiment [8] was inactive. Besides, the Potency entry in experiment [2], in experiment [9], in experiment [10], in [11], in [12] and in [14] was “inactive” each time. Besides, the Potency result in experiment [15] and in [16] was “inactive” throughout. Besides, the activation in [6] is 0.25% (inactive).
Turning to `Oc1cc2c(cc1O)C(c1ccccc1)CNCC2` (configuration not stated), the result in experiment [17], in experiment [1] and in experiment [8] was inactive. For the same compound, the Potency entry in [2], in experiment [5], in experiment [7], in [9], in experiment [10] and in [11] was “inactive” throughout. The Potency entry in [12], in [13], in [14], in [15] and in experiment [16] was “inactive” each time. Further, the activation in experiment [6] is 0.938% (inactive). Moreover, the viability change in [7] was -2.55%.
As for `COc1cc(CNC(=O)CCCCCCC(C)C)ccc1O`, the compound was called inactive in [1] and in experiment [8]. For the same compound, the Potency entry in [2], in [18], in experiment [3], in experiment [4], in [5] and in [7] was “inactive” in each case. The Potency result in [9], in experiment [10], in [11], in [12], in [13] and in experiment [15] was “inactive” in each case. Moreover, the Potency entry in experiment [16] was “inactive”. For the same compound, the viability change in experiment [7] was -9.77%.
